Measurements reported in the supplement of paper PMC10037445.
In all, about 2,900 compounds were measured (“NF-kB SEAP reporter activity, fold change vs agonist alone”: median about 0.99, highest 2% from about 2.6 on). For the sample, the highest values were picked, then their nearest neighbours and some compounds at random.

How the values were obtained:
RAW-Dual [1] = experiment: NF-kB SEAP reporter activity, fold change vs agonist alone; cytotoxicity flag (confluency mask): cytotoxic (confluency <70% of control); higher = enhanced NF-kB activity
Method in brief: (§1)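 Supernatant from RAW-Dual macrophages was read after 20 hours for IRF by QuantiLuc luminescence and for NF-κB by QuantiBlue absorbance at 620 nm. The cells (50,000 cells/well in DMEM, 384-well plates, 37 °C, 5% CO2) had received 50 nL of library stock by pin tool and, 1 h later, a PRR agonist. Reporter activity is expressed relative to agonist-alone wells as fold change, and wells were flagged cytotoxic if IncuCyte confluency was under 70% of agonist controls in both mask sets.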

RAW-Dual [2] = experiment: NF-kB SEAP reporter activity, fold change vs agonist alone; higher = enhanced NF-kB activity
Method in brief: as §1

RAW-Dual [3] = experiment: NF-kB SEAP reporter activity, fold change vs agonist alone; cytotoxicity flag (confluency mask): not cytotoxic; higher = enhanced NF-kB activity
Method in brief: as §1

[4] = agonist: ODN 1826 (TLR9) 0.5 ug/mL
[5] = agonist: Pam2CSK4 (TLR2/6) 0.1 ug/mL
[6] = agonist: Pam3CSK4 (TLR2/1) 0.1 ug/mL
[7] = library stock concentration (final ~1000-fold dilution): 10 mM, cytotoxicity flag (confluency mask): cytotoxic (confluency <70% of control), agonist: Imiquimod (TLR7) […]
[8] = library stock concentration (final ~1000-fold dilution): 10 mM, cytotoxicity flag (confluency mask): cytotoxic (confluency <70% of control), agonist: MPLA (TLR4) […]
[9] = library stock concentration (final ~1000-fold dilution): 10 mM, cytotoxicity flag (confluency mask): not cytotoxic, agonist: Imiquimod (TLR7) […]
[10] = library stock concentration (final ~1000-fold dilution): 10 mM, cytotoxicity flag (confluency mask): not cytotoxic, agonist: MPLA (TLR4) […]

## c1cc(-c2cnn3cc(-c4ccc(N5CCNCC5)cc4)cnc23)c2cccnc2c1 (library stock concentration (final ~1000-fold dilution): 10 mM)
RAW-Dual [1]; agonist: LPS (TLR4) 0.1 ug/mL
  NF-kB SEAP reporter activity: 0.202
RAW-Dual [1]; [4]
  NF-kB SEAP reporter activity: 0.193
RAW-Dual [1]; [5]
  NF-kB SEAP reporter activity: 0.0775
RAW-Dual [1]; [6]
  NF-kB SEAP reporter activity: 0.149

## c1cc(-c2cnn3cc(-c4ccc(N5CCNCC5)cc4)cnc23)c2cccnc2c1
RAW-Dual [2]; [7]
  NF-kB SEAP reporter activity: 0.258
RAW-Dual [2]; [8]
  NF-kB SEAP reporter activity: 0.269

## COc1cc(-c2cc(-c3ccc(N4CCNCC4)cc3)cnc2C)cc(OC)c1OC (library stock concentration (final ~1000-fold dilution): 10 mM)
RAW-Dual [3]; agonist: LPS (TLR4) 0.1 ug/mL
  NF-kB SEAP reporter activity: 3.37
RAW-Dual [3]; [4]
  NF-kB SEAP reporter activity: 0.202
RAW-Dual [3]; [5]
  NF-kB SEAP reporter activity: 1.29
RAW-Dual [3]; [6]
  NF-kB SEAP reporter activity: 1.57

## COc1cc(-c2cc(-c3cccc(O)c3)cnc2N)cc(OC)c1OC
RAW-Dual [2]; [9]
  NF-kB SEAP reporter activity: 1.24
RAW-Dual [2]; [10]
  NF-kB SEAP reporter activity: 1.77

## COc1cc(-c2cc(-c3cccc(O)c3)cnc2N)cc(OC)c1OC (library stock concentration (final ~1000-fold dilution): 10 mM)
RAW-Dual [3]; agonist: LPS (TLR4) 0.1 ug/mL
  NF-kB SEAP reporter activity: 1.87
RAW-Dual [3]; [4]
  NF-kB SEAP reporter activity: 1.54
RAW-Dual [3]; [5]
  NF-kB SEAP reporter activity: 1.09
RAW-Dual [3]; [6]
  NF-kB SEAP reporter activity: 1.39

## COc1cc(-c2cc(-c3ccc(N4CCNCC4)cc3)cnc2C)cc(OC)c1OC
RAW-Dual [2]; [9]
  NF-kB SEAP reporter activity: 1.28
RAW-Dual [2]; [10]
  NF-kB SEAP reporter activity: 1.94

## C[C@@H]1O[C@@H](O[C@H]2[C@H](OC(=O)[C@]34CCC(C)(C)C[C@H]3C3=CC[C@@H]5[C@@]6(C)C[C@H](O)[C@H](O[C@@H]7O[C@H](CO)[C@@H](O)[C@H](O)[C@H]7O)[C@@](C)(CO)[C@@H]6CC[C@@]5(C)[C@]3(C)CC4)O[C@H](CO)[C@@H](O)[C@@H]2O)[C@H](O)[C@H](O)[C@H]1O[C@@H]1OC[C@@H](O)[C@H](O)[C@H]1O (library stock concentration (final ~1000-fold dilution): 10 mM)
RAW-Dual [3]; agonist: LPS (TLR4) 0.1 ug/mL
  NF-kB SEAP reporter activity: 1.11
RAW-Dual [3]; [4]
  NF-kB SEAP reporter activity: 0.984
RAW-Dual [3]; [5]
  NF-kB SEAP reporter activity: 1.04
RAW-Dual [3]; [6]
  NF-kB SEAP reporter activity: 1.19

## C[C@@H]1O[C@@H](O[C@H]2[C@H](OC(=O)[C@]34CCC(C)(C)C[C@H]3C3=CC[C@@H]5[C@@]6(C)C[C@H](O)[C@H](O[C@@H]7O[C@H](CO)[C@@H](O)[C@H](O)[C@H]7O)[C@@](C)(CO)[C@@H]6CC[C@@]5(C)[C@]3(C)CC4)O[C@H](CO)[C@@H](O)[C@@H]2O)[C@H](O)[C@H](O)[C@H]1O[C@@H]1OC[C@@H](O)[C@H](O)[C@H]1O
RAW-Dual [2]; [9]
  NF-kB SEAP reporter activity: 0.83
RAW-Dual [2]; [10]
  NF-kB SEAP reporter activity: 1.01

## CN(C)C(CCOc1cccc2ccccc12)c1ccccc1.Cl (configuration not stated) (library stock concentration (final ~1000-fold dilution): 10 mM)
RAW-Dual [1]; agonist: LPS (TLR4) 0.1 ug/mL
  NF-kB SEAP reporter activity: 1.05
RAW-Dual [1]; [4]
  NF-kB SEAP reporter activity: 0.655
RAW-Dual [1]; [5]
  NF-kB SEAP reporter activity: 0.546
RAW-Dual [1]; [6]
  NF-kB SEAP reporter activity: 0.65

## CN(C)C(CCOc1cccc2ccccc12)c1ccccc1.Cl (configuration not stated)
RAW-Dual [2]; [7]
  NF-kB SEAP reporter activity: 1.61
RAW-Dual [2]; [8]
  NF-kB SEAP reporter activity: 0.958

## CCCSc1nc(NC2CC2c2ccc(F)c(F)c2)c2nnn(C3CC(OCCO)C(O)C3O)c2n1 (configuration not stated)
RAW-Dual [2]; [7]
  NF-kB SEAP reporter activity: 1.05
RAW-Dual [2]; [8]
  NF-kB SEAP reporter activity: 0.94

## CCCSc1nc(NC2CC2c2ccc(F)c(F)c2)c2nnn(C3CC(OCCO)C(O)C3O)c2n1 (configuration not stated) (library stock concentration (final ~1000-fold dilution): 10 mM)
RAW-Dual [1]; agonist: LPS (TLR4) 0.1 ug/mL
  NF-kB SEAP reporter activity: 1.04
RAW-Dual [1]; [4]
  NF-kB SEAP reporter activity: 0.615
RAW-Dual [1]; [5]
  NF-kB SEAP reporter activity: 0.51
RAW-Dual [1]; [6]
  NF-kB SEAP reporter activity: 0.332

## Cl.Cl.O=C(O)c1ccc(CN2CCC(CNC3CC3c3ccccc3)CC2)cc1 (configuration not stated)
RAW-Dual [2]; [9]
  NF-kB SEAP reporter activity: 1.01
RAW-Dual [2]; [10]
  NF-kB SEAP reporter activity: 1.05

## Cl.Cl.O=C(O)c1ccc(CN2CCC(CNC3CC3c3ccccc3)CC2)cc1 (configuration not stated) (library stock concentration (final ~1000-fold dilution): 10 mM)
RAW-Dual [3]; agonist: LPS (TLR4) 0.1 ug/mL
  NF-kB SEAP reporter activity: 1.01
RAW-Dual [3]; [4]
  NF-kB SEAP reporter activity: 1.22
RAW-Dual [3]; [5]
  NF-kB SEAP reporter activity: 0.875
RAW-Dual [3]; [6]
  NF-kB SEAP reporter activity: 0.786

## COc1cnc(NS(=O)(=O)c2ccc(N)cc2)nc1
RAW-Dual [2]; [9]
  NF-kB SEAP reporter activity: 0.927
RAW-Dual [2]; [10]
  NF-kB SEAP reporter activity: 1.02

## COc1cnc(NS(=O)(=O)c2ccc(N)cc2)nc1 (library stock concentration (final ~1000-fold dilution): 10 mM)
RAW-Dual [3]; agonist: LPS (TLR4) 0.1 ug/mL
  NF-kB SEAP reporter activity: 1.22
RAW-Dual [3]; [4]
  NF-kB SEAP reporter activity: 0.999
RAW-Dual [3]; [5]
  NF-kB SEAP reporter activity: 1.13
RAW-Dual [3]; [6]
  NF-kB SEAP reporter activity: 1.19

## COc1cc(Nc2nc3ccccc3nc2NS(=O)(=O)c2ccc(NC(=O)c3ccc(C)c(OC)c3)cc2)cc(OC)c1 (library stock concentration (final ~1000-fold dilution): 10 mM)
RAW-Dual [3]; agonist: LPS (TLR4) 0.1 ug/mL
  NF-kB SEAP reporter activity: 2.08
RAW-Dual [3]; [4]
  NF-kB SEAP reporter activity: 1.04
RAW-Dual [3]; [5]
  NF-kB SEAP reporter activity: 0.51
RAW-Dual [3]; [6]
  NF-kB SEAP reporter activity: 0.561

## COc1ccc(S(=O)(=O)Nc2cccnc2Nc2ccc(O)cc2)cc1
RAW-Dual [2]; [9]
  NF-kB SEAP reporter activity: 2.48
RAW-Dual [2]; [10]
  NF-kB SEAP reporter activity: 1.92

## COc1cc(Nc2nc3ccccc3nc2NS(=O)(=O)c2ccc(NC(=O)c3ccc(C)c(OC)c3)cc2)cc(OC)c1
RAW-Dual [2]; [9]
  NF-kB SEAP reporter activity: 0.914
RAW-Dual [2]; [10]
  NF-kB SEAP reporter activity: 0.963

## COc1ccc(S(=O)(=O)Nc2cccnc2Nc2ccc(O)cc2)cc1 (library stock concentration (final ~1000-fold dilution): 10 mM)
RAW-Dual [3]; agonist: LPS (TLR4) 0.1 ug/mL
  NF-kB SEAP reporter activity: 4.93
RAW-Dual [3]; [4]
  NF-kB SEAP reporter activity: 3.17
RAW-Dual [3]; [5]
  NF-kB SEAP reporter activity: 1.86
RAW-Dual [3]; [6]
  NF-kB SEAP reporter activity: 2.22

## CCC(C)n1cc(C)c2c(C(=O)NCc3c(C)cc(C)[nH]c3=O)cc(-c3ccc(N4CCNCC4)nc3)cc21 (configuration not stated)
RAW-Dual [2]; library stock concentration (final ~1000-fold dilution): 2 mM, cytotoxicity flag (confluency mask): not cytotoxic, agonist: Imiquimod (TLR7) […]
  NF-kB SEAP reporter activity: 0.954
RAW-Dual [2]; library stock concentration (final ~1000-fold dilution): 2 mM, cytotoxicity flag (confluency mask): not cytotoxic, agonist: MPLA (TLR4) […]
  NF-kB SEAP reporter activity: 0.941

## CCC(C)n1cc(C)c2c(C(=O)NCc3c(C)cc(C)[nH]c3=O)cc(-c3ccc(N4CCNCC4)nc3)cc21 (configuration not stated) (library stock concentration (final ~1000-fold dilution): 2 mM)
RAW-Dual [3]; agonist: LPS (TLR4) 0.1 ug/mL
  NF-kB SEAP reporter activity: 1.17
RAW-Dual [3]; [4]
  NF-kB SEAP reporter activity: 0.973
RAW-Dual [3]; [5]
  NF-kB SEAP reporter activity: 0.979
RAW-Dual [3]; [6]
  NF-kB SEAP reporter activity: 1.07

## COc1ccc(-c2cc(=O)c3c(O)c(OC)c(O)c(OC)c3o2)cc1 (library stock concentration (final ~1000-fold dilution): 10 mM)
RAW-Dual [3]; agonist: LPS (TLR4) 0.1 ug/mL
  NF-kB SEAP reporter activity: 1.27
RAW-Dual [3]; [4]
  NF-kB SEAP reporter activity: 0.993
RAW-Dual [3]; [5]
  NF-kB SEAP reporter activity: 1.14
RAW-Dual [3]; [6]
  NF-kB SEAP reporter activity: 1.05

## COc1ccc(-c2cc(=O)c3c(O)c(OC)c(O)c(OC)c3o2)cc1
RAW-Dual [2]; [9]
  NF-kB SEAP reporter activity: 0.931
RAW-Dual [2]; [10]
  NF-kB SEAP reporter activity: 1.09
